# PubChem BioAssay AID2576 (National Center for Advancing Translational Sciences (NCATS), 2010)
# “And” between values parts separate entries of the source, which are not always exact repeats. Identical values can stand only once. Records with an inconclusive call do not appear. More than one record can exist for a structure, and the calls need not agree. The source made the active and inactive calls. Calls come from the whole dose curve; as a rule, active = well fitted activation curve with a large enough effect; inconclusive = small, poorly fitted or top-dose-only effect, or effect the other way; inactive = flat fitted curve, though single readings scatter.
# Target: Pyruvate kinase PKM (Homo sapiens) (UniProt P14618)
# Sequence (P14618 whole entry, looked up, canonical isoform): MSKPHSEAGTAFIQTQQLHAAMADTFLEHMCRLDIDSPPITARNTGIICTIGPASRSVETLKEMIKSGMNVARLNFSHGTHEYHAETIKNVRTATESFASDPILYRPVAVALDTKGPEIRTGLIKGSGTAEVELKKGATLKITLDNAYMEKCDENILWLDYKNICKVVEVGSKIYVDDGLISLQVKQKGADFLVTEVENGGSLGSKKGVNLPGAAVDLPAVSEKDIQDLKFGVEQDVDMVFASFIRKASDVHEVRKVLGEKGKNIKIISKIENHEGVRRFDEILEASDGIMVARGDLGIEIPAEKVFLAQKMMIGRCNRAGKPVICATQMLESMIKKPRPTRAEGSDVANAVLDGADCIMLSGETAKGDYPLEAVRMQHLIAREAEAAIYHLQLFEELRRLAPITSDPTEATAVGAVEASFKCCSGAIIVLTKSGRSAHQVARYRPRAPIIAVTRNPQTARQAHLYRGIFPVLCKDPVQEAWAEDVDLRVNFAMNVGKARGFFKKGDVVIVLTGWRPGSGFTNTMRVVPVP
# Assay: Secondary LDH Assay for Activators of Human Pyruvate Kinase M2 isoform: for Probe SAR
# Details: purified hPK-M2, LDH-coupled NADH fluorescence kinetic; series mostly up to 58.4 µM; activation: at the top concentration
# From the text: NIH Chemical Genomics Center [NCGC] Matthew G. Vander Heiden, M.D., Ph.D. [Harvard Medical School, 77 Avenue Louis Pasteur, Boston, MA 02115] NCGC Assay Overview: Human pyruvate kinase muscle 2 (hPK-M2)enzyme was supplied as a highly purified (>95% pure) preparation from Harvard Medical School and a secondary assay was used to evaluate compounds. This assay couples the formation of pyruvate from hPK-M2 using lactate dehydrogenase (LDH) and NADH. The depletion of NADH is followed in a fluorescent-based kinetic assay that follows the formation of pyruvate to lactate, as catalyzed LDH (described by Hannaert et al., 2002)1 Pyruvate kinase substrates, PEP and ADP, were present in the assay at 0.1 mM and 4 mM respectively. In this kinetic assay initial rates were determined by following the fluorescence of NADH depletion.
# NCGC Assay Protocol Summary: Three uL of substrate mix (final concentration, 50 mM Tris-Cl pH 8.0, 200 mM KCl, 15 mM MgCl2, 0.1 mM PEP, 4.0 mM ADP, and 0.2 mM NADH) was dispensed into black-solid 1536 well plates. 23 nL of compounds were delivered by a pin tool and 1 uL of enzyme mix (final concentrations, 10 nM hPK-M2 and 1 uM of LDH) was added. Plates were immediately placed in ViewLux (Perkin Elmer) and NADH fluorescence was determined at 30 second exposure intervals for between 3 and 6 minutes. Data were normalized to the uninhibited and EC100 activation using known activators such as fructose-bis-phosphate.
SMILES,Potency,activation
Cc1cc2c(s1)c1cnn(Cc3ccccc3F)c(=O)c1n2C,inactive and 291 nM (active),
COc1cc(N2C(=O)c3ccccc3C2=O)c2ncccc2c1,,4.6% (inactive)
O=C1CCc2cc(S(=O)(=O)Nc3ccccc3Cl)ccc2N1,,16.6% (inactive)
CSc1cc2c(s1)c1cnn(Cc3cccc(O)c3)c(=O)c1n2C,0.206 µM (active),
Cc1ccc(C)c(OC2=NS(=O)(=O)c3ccccc32)c1,,-5.9% (inactive)
Cc1ccc(-c2nc3cnccn3c2Nc2ccc(C(C)C)cc2)o1,,8.88% (inactive)
O=C1c2ccccc2C(=O)N1C1CCCCC1,,3.59% (inactive)
Cc1ccccc1OC1=NS(=O)(=O)c2ccccc21,,1.19% (inactive)
O=C1CCc2cc(S(=O)(=O)Nc3ccccn3)ccc2N1,,-3.58% (inactive)
O=C1c2ccccc2C(=O)N1c1cccc(Cl)c1,,-2.64% (inactive)
Nc1cc(S(=O)(=O)N2CCN(S(=O)(=O)c3ccc4c(c3)OCCO4)CC2)ccn1,,20.4% (inactive)
COc1cc(F)c(S(=O)(=O)N2CCCN(S(=O)(=O)c3cccc(N)c3)CC2)c(F)c1,1.83 µM (active),
Cc1ccc(NS(=O)(=O)c2ccc3c(c2)CCC(=O)N3)cc1C,0.146 µM (active),
CN(C)c1cccc(S(=O)(=O)N2CCN(S(=O)(=O)c3ccc4c(c3)OCCO4)CC2)c1,,2.94% (inactive)
Cc1ccc2nc(-c3ccc(C)o3)c(Nc3ccc4c(c3)OCO4)n2c1,29.1 µM (active),
O=C1c2ccccc2C(=O)N1c1ccc(O)cc1,,4.24% (inactive)
Cc1ccc(N[S+](=O)([O-])c2cc3c(cc2CCc2ccccc2)NC(=O)CO3)cc1C,,12.6% (inactive)
Cc1ccc(NS(=O)(=O)c2ccc3c(c2)N(C)C(=O)CO3)cc1C,1.46 µM (active),
COc1ccc(NS(=O)(=O)c2ccc3c(c2)CCC(=O)N3)cc1,,24.1% (inactive)
Cc1ccc(NS(=O)(=O)c2cc3c(cc2-c2ccsc2)NC(=O)CO3)cc1C,,16.6% (inactive)

SMILES,Potency,activation
Cc1ccc(NS(=O)(=O)c2cc3c(cc2Cl)CCC(=O)N3)cc1C,0.461 µM (active),
COc1ccccc1NS(=O)(=O)c1ccc2c(c1)CCC(=O)N2,,20.2% (inactive)
O=C1c2ccccc2C(=O)N1c1cccc2cnccc12,,-6.12% (inactive)
Cc1ccccc1NS(=O)(=O)c1ccc2c(c1)CCC(=O)N2,6.51 µM (active),
COc1cccc(N2C(=O)c3ccccc3C2=O)c1,,17.9% (inactive)
COc1ccccc1OC1=NS(=O)(=O)c2ccccc21,,-4.13% (inactive)
O=C1CCc2cc(S(=O)(=O)NCc3ccccc3)ccc2N1,,23.2% (inactive)
O=C1c2ccccc2C(=O)N1Cc1ccccc1,,3.92% (inactive)
Cn1c2cc(S(C)=O)sc2c2cnn(Cc3cccc(O)c3)c(=O)c21 (stereo not given),1.03 µM (active),
COc1cccc(Cn2ncc3c4sc(SC)cc4n(C)c3c2=O)c1,0.206 µM (active),
Cc1ccc(NS(=O)(=O)c2cc3c(cc2F)NC(=O)CC3)cc1C,2.59 µM (active),
Cc1ccc(NS(=O)(=O)c2cc3c(cc2C)NC(=O)CO3)cc1C,1.03 µM (active),
CSc1cc2c(s1)c1cnn(Cc3cccc(N)c3)c(=O)c1n2C,0.058 µM (active),
Cc1ccc(NS(=O)(=O)c2cc3c(cc2/C=C/c2ccccc2)NC(=O)CO3)cc1C,,-4.81% (inactive)
Cc1ccc(NS(=O)(=O)c2ccc(F)cc2)cc1C,,14.6% (inactive)
O=C1c2ccccc2C(=O)N1Cc1ccccn1,,6.36% (inactive)
Cc1ccc(N(C)S(=O)(=O)c2ccc3c(c2)CCC(=O)N3)cc1C,,0.911% (inactive)
O=C1c2ccccc2C(=O)N1Cc1cccnc1,,4.44% (inactive)
Cc1ccc2nc(-c3ccncc3)c(Nc3ccccc3)n2c1,,-2.52% (inactive)
O=C1c2ccccc2C(=O)N1c1noc2ccccc12,,-11.1% (inactive)
